Measured values reported in PubChem BioAssay (NCI).
Compounds without any hit were thinned out: in the full panel of roughly 79,000, 15% have a hit. Unmarked numbers belong to inactive results. Calls of active or inactive are those of the source. Cut-off read from the data, not from the text of the source: active = growth inhibition above about 70%; inactive = the rest.

Tests used:
[1] = NCI Yeast Anticancer Drug Screen. Data for the rad52 strain (AID 147);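 note: 0% = growth of vehicle-treated control cultures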; settings: S. cerevisiae rad52 mutant growth inhibition, stronger effect = higher value
Procedure, shortened: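 Screen used a yeast mutant impaired in DNA repair. After compound exposure, growth was measured. Values reflect inhibition compared with vehicle-treated cells.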

[2] = NCI Yeast Anticancer Drug Screen. Data for the wt1 strain (AID 149);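 note: 0% = growth of vehicle-treated wt1 cultures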; settings: S. cerevisiae wt1 strain (SPY 50644) growth inhibition, stronger effect = higher value
Procedure, shortened: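 Measured: growth of wt1 yeast under compound versus vehicle treatment, reported as inhibition.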

[3] = NCI Yeast Anticancer Drug Screen. Data for the rad50EPP+ strain (AID 151);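 note: 0% = growth of vehicle-treated control cultures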; settings: S. cerevisiae rad50 mutant strain, stronger effect = higher value
Procedure, shortened: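 Exposing the rad50EPP+ strain to each compound, growth was compared with vehicle-only cultures to give inhibition.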

[4] = NCI Yeast Anticancer Drug Screen. Data for the mgt1 strain (AID 153); settings: S. cerevisiae mgt1 mutant growth inhibition, stronger effect = higher value
Procedure, shortened: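 Genetically defined yeast (mgt1) treated with compound; inhibition of growth expressed against vehicle-treated controls.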

[5] = NCI Yeast Anticancer Drug Screen. Data for the mec2-1 strain (AID 157); settings: S. cerevisiae mec2-1 strain, stronger effect = higher value
Procedure, shortened: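 Readout is yeast growth inhibition, normalised to vehicle-treated controls, in the mec2-1 strain exposed to compound.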

[6] = NCI Yeast Anticancer Drug Screen. Data for the rad14 strain (AID 159);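 note: 0% = growth of vehicle-treated control cultures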; settings: S. cerevisiae rad14 strain growth inhibition, stronger effect = higher value
Procedure, shortened: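 Here, inhibition of yeast growth was measured after compound exposure, using a strain with a genetic defect in DNA damage repair and vehicle-treated cultures as the reference.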

[7] = NCI Yeast Anticancer Drug Screen. Data for the sgs1 mgt1 strain (AID 161);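 note: 0% = growth of cultures given vehicle only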; settings: S. cerevisiae sgs1 mgt1 strain, stronger effect = higher value
Procedure, shortened: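 Compounds are added to genetically altered yeast, and growth is compared with cultures given vehicle alone to give percent inhibition.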

[8] = NCI Yeast Anticancer Drug Screen. Data for the CLN2oe strain (AID 163);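 note: 0% = growth of vehicle-only control cultures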; settings: S. cerevisiae CLN2oe strain, stronger effect = higher value
Procedure, shortened: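 Values reflect how much compound exposure reduced yeast growth, referenced to vehicle-exposed cells. Assay organism is a strain with a defined genetic change affecting cell-cycle control.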

[9] = NCI Yeast Anticancer Drug Screen. Data for the cln2 rad14 strain (AID 165);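 note: 0% = growth equal to vehicle treated cultures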; settings: S. cerevisiae cln2 rad14 strain, stronger effect = higher value
Procedure, shortened: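 Relative to vehicle controls, growth inhibition of compound-treated cln2 rad14 yeast was recorded.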

[10] = NCI Yeast Anticancer Drug Screen. Data for the bub3 strain (AID 167); settings: S. cerevisiae bub3 mutant strain, stronger effect = higher value
Procedure, shortened: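 Whole-cell yeast assay. The mutant strain was incubated with compounds, and growth inhibition was determined by comparison with vehicle-treated cells.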

[11] = NCI Yeast Anticancer Drug Screen. Data for the wt2 strain (AID 169);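 note: 0% = growth of vehicle-treated yeast cultures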; settings: S. cerevisiae wt2 strain growth inhibition, stronger effect = higher value
Procedure, shortened: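 Values express reduction in yeast growth under compound treatment, referenced to vehicle-treated cells.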

[12] = NCI Yeast Anticancer Drug Screen. Data for the mlh1 strain (AID 171);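 note: 0% = growth of vehicle-treated control cultures of the same strain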; settings: S. cerevisiae mlh1 strain growth inhibition, stronger effect = higher value
Procedure, shortened: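 Steps: expose the defined-mutant yeast strain to compound; expose a parallel culture to vehicle; measure growth; express compound effect as inhibition relative to the vehicle culture.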

[13] = NCI Yeast Anticancer Drug Screen. Data for the sgs1 strain (AID 173);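 note: 0% = growth of vehicle-only control cultures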; settings: S. cerevisiae sgs1 mutant, stronger effect = higher value
Procedure, shortened: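 Treat defined-mutant yeast with compound; measure growth; calculate inhibition relative to vehicle-treated cells.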

[14] = NCI Yeast Anticancer Drug Screen. Data for the mlh1 rad18 strain (AID 175); settings: S. cerevisiae mlh1 rad18 strain growth inhibition, stronger effect = higher value
Procedure, shortened: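 Test agents were incubated with a yeast strain of defined genotype (DNA damage repair defect). Inhibition of growth was derived by comparison with vehicle-exposed cultures.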

[15] = NCI Yeast Anticancer Drug Screen. Data for the rad18 strain (AID 177); settings: S. cerevisiae rad18 mutant growth inhibition, stronger effect = higher value
Procedure, shortened: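 A genetically defined yeast mutant impaired in DNA damage repair was treated with test compounds, then its growth was measured against cultures receiving vehicle alone.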

[16] = at 5.0 µM (retest, dose inferred, filed as 0.5)
[17] = at 50.0 µM (retest, dose inferred, filed as 5.0)

## CCOC(=O)C(NC(=O)c1ccccc1)(N1CCN(c2cc3c(cc2F)c(=O)c(C(=O)O)cn3C2CC2)CC1)C(F)(F)F (stereo not given)
[1]; at 1.2 µM
  growth inhibition: -1%
[1]; at 3.7 µM
  growth inhibition: 2%
[1]; at 11.0 µM
  growth inhibition: 11%
[1]; at 33.0 µM
  growth inhibition: 35%
[1]; at 100.0 µM
  growth inhibition: 75% (active)
[2]; at 1.2 µM
  growth inhibition: -2%
[2]; at 3.7 µM
  growth inhibition: -1%
[2]; at 11.0 µM
  growth inhibition: -1%
[2]; at 33.0 µM
  growth inhibition: 0%
[2]; at 100.0 µM
  growth inhibition: 2%
[3]; at 1.2 µM
  growth inhibition: -1%
[3]; at 3.7 µM
  growth inhibition: 0%
[3]; at 11.0 µM
  growth inhibition: 1%
[3]; at 33.0 µM
  growth inhibition: 2%
[3]; at 100.0 µM
  growth inhibition: 14%
[4]; at 1.2 µM
  growth inhibition: 1%
[4]; at 3.7 µM
  growth inhibition: 1%
[4]; at 11.0 µM
  growth inhibition: 0%
[4]; at 33.0 µM
  growth inhibition: 1%
[4]; at 100.0 µM
  growth inhibition: 2%
[5]; at 1.2 µM
  growth inhibition: -1%
[5]; at 3.7 µM
  growth inhibition: -2%
[5]; [16]
  growth inhibition: -6%
[5]; at 11.0 µM
  growth inhibition: 0%
[5]; at 33.0 µM
  growth inhibition: 2%
[5]; [17]
  growth inhibition: -27%
[5]; at 50.0 µM
  growth inhibition: 3.05%
[5]; at 100.0 µM
  growth inhibition: 3%
[6]; at 1.2 µM
  growth inhibition: 0%
[6]; at 3.7 µM
  growth inhibition: 2%
[6]; at 11.0 µM
  growth inhibition: 4%
[6]; at 33.0 µM
  growth inhibition: 3%
[6]; at 100.0 µM
  growth inhibition: 2%
[7]; [16]
  growth inhibition: -6%
[7]; [17]
  growth inhibition: -15%
[7]; at 50.0 µM
  growth inhibition: -4.1%
[8]; at 1.2 µM
  growth inhibition: -1%
[8]; at 3.7 µM
  growth inhibition: 3%
[8]; at 11.0 µM
  growth inhibition: 2%
[8]; at 33.0 µM
  growth inhibition: 6%
[8]; at 100.0 µM
  growth inhibition: 9%
[9]; [16]
  growth inhibition: 41%
[9]; [17]
  growth inhibition: -13%
[9]; at 50.0 µM
  growth inhibition: 18.5%
[10]; at 1.2 µM
  growth inhibition: -1%
[10]; at 3.7 µM
  growth inhibition: 2%
[10]; [16]
  growth inhibition: -15%
[10]; at 11.0 µM
  growth inhibition: 3%
[10]; at 33.0 µM
  growth inhibition: -39%
[10]; [17]
  growth inhibition: 3%
[10]; at 50.0 µM
  growth inhibition: -16.1%
[10]; at 100.0 µM
  growth inhibition: 3%
[11]; at 1.2 µM
  growth inhibition: -1%
[11]; at 3.7 µM
  growth inhibition: -2%
[11]; at 11.0 µM
  growth inhibition: -2%
[11]; at 33.0 µM
  growth inhibition: -2%
[11]; at 100.0 µM
  growth inhibition: 1%
[12]; at 1.2 µM
  growth inhibition: -1%
[12]; at 3.7 µM
  growth inhibition: -1%
[12]; at 11.0 µM
  growth inhibition: 0%
[12]; at 33.0 µM
  growth inhibition: 0%
[12]; at 100.0 µM
  growth inhibition: 1%
[13]; at 1.2 µM
  growth inhibition: -1%
[13]; at 3.7 µM
  growth inhibition: 0%
[13]; at 11.0 µM
  growth inhibition: 3%
[13]; at 33.0 µM
  growth inhibition: 3%
[13]; at 100.0 µM
  growth inhibition: 2%
[14]; [16]
  growth inhibition: -21%
[14]; [17]
  growth inhibition: 12%
[14]; at 50.0 µM
  growth inhibition: -1.95%
[15]; at 1.2 µM
  growth inhibition: -3%
[15]; at 3.7 µM
  growth inhibition: -1%
[15]; at 11.0 µM
  growth inhibition: 0%
[15]; at 33.0 µM
  growth inhibition: 2%
[15]; at 100.0 µM
  growth inhibition: 6%
